# Laboratory results from the supplement of paper PMC8728848.
# The full list was thinned out, with the strongest signals kept by preference.
# B1: LBL-152 (Laetiporus bicolor), B0D650 (protein)
# chain: MSNEYNPPLGIAFRLCGLASDRVLFSRVSPSPEVFHHPKSEVYPDQWFVAIPGSGQNAGCYAIKSKNTGKVLFSRMSPDPRVGHIDGDGKYPDNWFKFEAGSGKYAGYFRLRAVASDTVLVSRTSTGTDTQVINYPATSAKYDDQYFTILFDHHHHHH
# Assays:
# Test in all cases: glycan array binding signal (z-score within array); higher = stronger binding
# Conditions in all cases: glycan notation: IUPAC condensed, linker removed
# [1] = molecular target: Gal(b1-4)GlcNAc(b1-3)Gal(b1-4)GlcNAc(b1-3)Gal(b1-4)GlcNAc(b1-3)Gal(b1-4)GlcNAc(b1-2)Man(a1-3)[Gal(b1-4)GlcNAc(b1-3)Gal(b1-4)GlcNAc(b1-3)Gal(b1-4)GlcNAc(b1-3)Gal(b1-4)GlcNAc(b1-2)Man(a1-6)]Man(b1-4)GlcNAc(b1-4)GlcNAc
# How it was run: (§1)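 Glycan array binding is given as a within-array Z-score, which can be read as non-binding when negative. The arrays, 3228 of them, came from the Consortium for Functional Glycomics database and were retained only where the protein sequence was available. Z-scores were averaged across arrays of the same protein sequence at different concentrations or buffers and across linkers.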
# [2] = molecular target: Gal(b1-4)GlcNAc(b1-3)Gal(b1-4)GlcNAc(b1-3)Gal(b1-4)GlcNAc(b1-3)Gal(b1-4)GlcNAc(b1-2)Man(a1-3)[Gal(b1-4)GlcNAc(b1-3)Gal(b1-4)GlcNAc(b1-3)Gal(b1-4)GlcNAc(b1-3)Gal(b1-4)GlcNAc(b1-2)Man(a1-6)]Man(b1-4)GlcNAc(b1-4)[Fuc(a1-6)]GlcNAc
# How it was run: as §1
# [3] = molecular target: Gal(b1-4)GlcNAc(b1-3)Gal(b1-4)GlcNAc(b1-3)Gal(b1-4)GlcNAc(b1-3)Gal(b1-4)GlcNAc(b1-2)[Gal(b1-4)GlcNAc(b1-3)Gal(b1-4)GlcNAc(b1-3)Gal(b1-4)GlcNAc(b1-3)Gal(b1-4)GlcNAc(b1-6)]Man(a1-6)[Gal(b1-4)GlcNAc(b1-3)Gal(b1-4)GlcNAc(b1-3)Gal(b1-4)GlcNAc(b1-3)Gal(b1-4)GlcNAc(b1-2)Man(a1-3)]Man(b1-4)GlcNAc(b1-4)[Fuc(a1-6)]GlcNAc
# How it was run: as §1
# [4] = molecular target: Gal(b1-4)GlcNAc(b1-3)Gal(b1-4)GlcNAc(b1-3)Gal(b1-4)GlcNAc(b1-3)Gal(b1-4)GlcNAc(b1-3)Gal(b1-4)GlcNAc(b1-2)Man(a1-3)[Gal(b1-4)GlcNAc(b1-3)Gal(b1-4)GlcNAc(b1-3)Gal(b1-4)GlcNAc(b1-3)Gal(b1-4)GlcNAc(b1-3)Gal(b1-4)GlcNAc(b1-2)Man(a1-6)]Man(b1-4)GlcNAc(b1-4)GlcNAc
# How it was run: as §1
# [5] = molecular target: Gal(b1-4)GlcNAc(b1-3)Gal(b1-4)GlcNAc(b1-3)Gal(b1-4)GlcNAc(b1-3)Gal(b1-4)GlcNAc(b1-3)Gal(b1-4)GlcNAc(b1-2)Man(a1-3)[Gal(b1-4)GlcNAc(b1-3)Gal(b1-4)GlcNAc(b1-3)Gal(b1-4)GlcNAc(b1-3)Gal(b1-4)GlcNAc(b1-3)Gal(b1-4)GlcNAc(b1-2)Man(a1-6)]Man(b1-4)GlcNAc(b1-4)[Fuc(a1-6)]GlcNAc
# How it was run: as §1
# [6] = molecular target: Gal(b1-4)GlcNAc(b1-3)Gal(b1-4)GlcNAc(b1-3)Gal(b1-4)GlcNAc(b1-3)Gal(b1-4)GlcNAc(b1-3)Gal(b1-4)GlcNAc(b1-2)[Gal(b1-4)GlcNAc(b1-3)Gal(b1-4)GlcNAc(b1-3)Gal(b1-4)GlcNAc(b1-3)Gal(b1-4)GlcNAc(b1-3)Gal(b1-4)GlcNAc(b1-6)]Man(a1-6)[Gal(b1-4)GlcNAc(b1-3)Gal(b1-4)GlcNAc(b1-3)Gal(b1-4)GlcNAc(b1-3)Gal(b1-4)GlcNAc(b1-3)Gal(b1-4)GlcNAc(b1-2)Man(a1-3)]Man(b1-4)GlcNAc(b1-4)[Fuc(a1-6)]GlcNAc
# How it was run: as §1
# [7] = molecular target: Gal(b1-4)GlcNAc(b1-3)Gal(b1-4)GlcNAc(b1-3)Gal(b1-4)GlcNAc(b1-3)Gal(b1-4)GlcNAc(b1-3)Gal(b1-4)GlcNAc(b1-3)Gal(b1-4)GlcNAc(b1-2)Man(a1-3)[Gal(b1-4)GlcNAc(b1-3)Gal(b1-4)GlcNAc(b1-3)Gal(b1-4)GlcNAc(b1-3)Gal(b1-4)GlcNAc(b1-3)Gal(b1-4)GlcNAc(b1-3)Gal(b1-4)GlcNAc(b1-2)Man(a1-6)]Man(b1-4)GlcNAc(b1-4)GlcNAc
# How it was run: as §1
# [8] = molecular target: Gal6S(b1-4)GlcNAc
# How it was run: as §1
# [9] = molecular target: GalNAc(b1-3)Gal(a1-6)Gal(b1-4)Glc
# How it was run: as §1
# [10] = molecular target: GalNAc3S(b1-4)GlcNAc3S
# How it was run: as §1
# [11] = molecular target: GalNAc4S6S(b1-4)GlcNAc
# How it was run: as §1
# [12] = molecular target: GlcNAc(a1-4)Gal(b1-4)GlcNAc(b1-3)Gal(b1-4)[Fuc(a1-3)]GlcNAc(b1-3)Gal(b1-4)[Fuc(a1-3)]GlcNAc
# How it was run: as §1
# [13] = molecular target: GlcNAc(b1-2)Man(a1-3)[GlcNAc(b1-4)][GlcNAc(b1-2)Man(a1-6)]Man(b1-4)GlcNAc(b1-4)GlcNAc
# How it was run: as §1
# [14] = molecular target: GlcNAc(b1-3)Gal(b1-4)GlcNAc(b1-3)Gal(b1-4)GlcNAc(b1-3)Gal(b1-4)GlcNAc(b1-3)Gal(b1-4)GlcNAc(b1-2)Man(a1-3)[GlcNAc(b1-3)Gal(b1-4)GlcNAc(b1-3)Gal(b1-4)GlcNAc(b1-3)Gal(b1-4)GlcNAc(b1-3)Gal(b1-4)GlcNAc(b1-2)Man(a1-6)]Man(b1-4)GlcNAc(b1-4)GlcNAc
# How it was run: as §1
# [15] = molecular target: GlcNAc(b1-3)Gal(b1-4)GlcNAc(b1-3)Gal(b1-4)GlcNAc(b1-3)Gal(b1-4)GlcNAc(b1-3)Gal(b1-4)GlcNAc(b1-2)Man(a1-3)[GlcNAc(b1-3)Gal(b1-4)GlcNAc(b1-3)Gal(b1-4)GlcNAc(b1-3)Gal(b1-4)GlcNAc(b1-3)Gal(b1-4)GlcNAc(b1-2)Man(a1-6)]Man(b1-4)GlcNAc(b1-4)[Fuc(a1-6)]GlcNAc
# How it was run: as §1
# [16] = molecular target: GlcNAc(b1-3)Man
# How it was run: as §1
# [17] = molecular target: GlcNAc6S(b1-3)Gal(b1-4)GlcNAc
# How it was run: as §1
# [18] = molecular target: Neu5Ac(a2-3)Gal(b1-3)GalNAc(b1-3)Gal(a1-4)Gal(b1-4)Glc
# How it was run: as §1
# [19] = molecular target: Neu5Ac(a2-3)Gal(b1-3)GalNAc(b1-4)[Neu5Ac(a2-8)Neu5Ac(a2-3)]Gal(b1-4)Glc
# How it was run: as §1
# [20] = molecular target: Neu5Ac(a2-3)Gal(b1-3)[Fuc(a1-4)]GlcNAc(b1-3)Gal(b1-3)[Fuc(a1-4)]GlcNAc
# How it was run: as §1
# [21] = molecular target: Neu5Ac(a2-3)Gal(b1-4)GlcNAc(b1-2)Man
# How it was run: as §1
# [22] = molecular target: Neu5Ac(a2-3)Gal(b1-4)GlcNAc(b1-2)[Neu5Ac(a2-3)Gal(b1-4)GlcNAc(b1-4)]Man(a1-3)[GlcNAc(b1-4)][Neu5Ac(a2-3)Gal(b1-4)GlcNAc(b1-4)Man(a1-6)]Man(b1-4)GlcNAc(b1-4)GlcNAc
# How it was run: as §1
# [23] = molecular target: Neu5Ac(a2-3)Gal(b1-4)GlcNAc(b1-3)Gal(b1-4)GlcNAc(b1-6)[Gal(b1-3)]GalNAc
# How it was run: as §1
# [24] = molecular target: Neu5Ac(a2-3)Gal(b1-4)GlcNAc(b1-6)GalNAc
# How it was run: as §1
# [25] = molecular target: Neu5Ac(a2-3)GalNAc(b1-4)GlcNAc
# How it was run: as §1
# [26] = molecular target: Neu5Ac(a2-3)[GalNAc(b1-4)]Gal(b1-4)GlcNAc(b1-3)GalNAc
# How it was run: as §1
# [27] = molecular target: Neu5Ac(a2-6)Gal(b1-4)GlcNAc(b1-3)Gal(b1-4)GlcNAc(b1-3)Gal(b1-4)GlcNAc(b1-2)Man(a1-3)[Neu5Ac(a2-6)Gal(b1-4)GlcNAc(b1-3)Gal(b1-4)GlcNAc(b1-3)Gal(b1-4)GlcNAc(b1-2)Man(a1-6)]GalNAc
# How it was run: as §1
# [28] = molecular target: Neu5Ac(a2-6)Gal(b1-4)GlcNAc(b1-3)Gal(b1-4)GlcNAc(b1-6)[Gal(b1-3)]GalNAc
# How it was run: as §1
# [29] = molecular target: Neu5Ac(a2-8)Neu5Ac(a2-3)Gal(b1-4)Glc
# How it was run: as §1
binder,measurement,setting,value
B1,glycan array binding signal (z-score),[1],5.39
same,glycan array binding signal (z-score),[2],8.72
same,glycan array binding signal (z-score),[3],6.24
same,glycan array binding signal (z-score),[4],10.6
same,glycan array binding signal (z-score),[5],9.73
same,glycan array binding signal (z-score),[6],7.26
same,glycan array binding signal (z-score),[7],5.94
same,glycan array binding signal (z-score),[8],-0.151
same,glycan array binding signal (z-score),[9],-0.159
same,glycan array binding signal (z-score),[10],-0.163
same,glycan array binding signal (z-score),[11],-0.15
same,glycan array binding signal (z-score),[12],-0.147
same,glycan array binding signal (z-score),[13],-0.153
same,glycan array binding signal (z-score),[14],3.47
same,glycan array binding signal (z-score),[15],4.51
same,glycan array binding signal (z-score),[16],-0.156
same,glycan array binding signal (z-score),[17],-0.157
same,glycan array binding signal (z-score),[18],-0.15
same,glycan array binding signal (z-score),[19],-0.145
same,glycan array binding signal (z-score),[20],-0.147
same,glycan array binding signal (z-score),[21],-0.149
same,glycan array binding signal (z-score),[22],-0.16
same,glycan array binding signal (z-score),[23],-0.162
same,glycan array binding signal (z-score),[24],-0.16
same,glycan array binding signal (z-score),[25],-0.153
same,glycan array binding signal (z-score),[26],-0.151
same,glycan array binding signal (z-score),[27],-0.134
same,glycan array binding signal (z-score),[28],-0.154
same,glycan array binding signal (z-score),[29],-0.157
